Measured values published in PubChem BioAssay AID1159580 (chemical genetic matrix, 2015).
Where “and” joins values, the source holds several entries; their conditions need not be identical. Equal values may be shown once. About 2,000 (36%) of roughly 5,500 compounds were called active. Roughly 18% stayed inconclusive and do not appear here. Rule as the data show it: active = normalized growth mostly below about 0.91 (no sharp cut-off); inconclusive = no clear call, values can overlap the other calls; inactive = mostly above about 0.92. This is one part of the list.

Assay: chemical genetic growth profiling, strain panel (AID 1159580);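 also: tested at 20 µM; growth read once vehicle control cultures reached saturation at 30 °C; 1 = growth at the plate median or of vehicle wells; lower values mean less growth of the strain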
Details: S. cerevisiae deletion strains, growth OD

Measured: normalized growth

CC(=O)[C@H]1CCC2C3CC=C4C[C@@H](O)CC[C@]4(C)C3CC[C@@]21C (stereo partly specified)
active: locus YAL026C, strain drs2, stronger effect = lower value 0.788 | locus YCL069W, strain vba3, stronger effect = lower value 0.897 | locus YDR137W, strain rgp1, stronger effect = lower value 0.518 | locus YDR195W, strain ref2 1.28 [resistant] | locus YDR392W, strain spt3, stronger effect = lower value 0.335 | locus YER155C, strain BEM2 (second series), stronger effect = lower value 0.774 | locus YGL253W, strain hxk2, stronger effect = lower value 0.9 | locus YGR252W, strain gcn5, stronger effect = lower value 0.65 | locus YHR142W, strain chs7, stronger effect = lower value 0.862 | locus YJL166W, strain qcr8, stronger effect = lower value 0.895
0.754 (active) and 0.958 (inactive): locus YJL095W, strain BCK1, stronger effect = lower value
inactive: locus YAL013W, strain DEP1, stronger effect = lower value 0.999 | locus YAL021C, strain ccr4, stronger effect = lower value 0.958 | locus YAL030W, strain snc1, stronger effect = lower value 0.956 | locus YBL061C, strain skt5, stronger effect = lower value 0.981 | locus YBR009C, strain hhf1, stronger effect = lower value 0.929 | locus YBR021W, strain FUR4, stronger effect = lower value 0.962 | locus YBR023C, strain chs3, stronger effect = lower value 0.969 | locus YBR171W, strain sec66, stronger effect = lower value 0.996 | locus YBR229C, strain ROT2, stronger effect = lower value 1.01 | locus YBR231C, strain swc5, stronger effect = lower value 0.955 | locus YBR279W, strain paf1, stronger effect = lower value 0.981 | locus YCL011C, strain gbp2, stronger effect = lower value 0.947 | locus YCL016C, strain dcc1, stronger effect = lower value 0.95 | locus YCL029C, strain bik1, stronger effect = lower value 0.966 | locus YCR088W, strain abp1, stronger effect = lower value 1.02 | locus YDL005C, strain med2, stronger effect = lower value 1 | locus YDL035C, strain GPR1, stronger effect = lower value 0.863 | locus YDL040C, strain nat1, stronger effect = lower value 1.01 | locus YDL074C, strain BRE1, stronger effect = lower value 0.836 | locus YDL101C, strain DUN1, stronger effect = lower value 0.985 | locus YDL134C, strain PPH21, stronger effect = lower value 0.957 | locus YDL185W, strain tfp1, stronger effect = lower value 1.02 | locus YDL192W, strain arf1, stronger effect = lower value 1.02 | locus YDR001C, strain nth1, stronger effect = lower value 1.02 | locus YDR069C, strain doa4, stronger effect = lower value 0.965 | locus YDR101C, strain arx1, stronger effect = lower value 1.01 | locus YDR150W, strain NUM1, stronger effect = lower value 1.01 | locus YDR159W, strain sac3, stronger effect = lower value 0.927 | locus YDR162C, strain NBP2, stronger effect = lower value 0.958 | locus YDR297W, strain sur2, stronger effect = lower value 0.973 | locus YDR318W, strain mcm21, stronger effect = lower value 0.94 | locus YDR334W, strain swr1, stronger effect = lower value 1.03 | locus YDR335W, strain msn5, stronger effect = lower value 0.958 | locus YDR388W, stronger effect = lower value 0.981 | locus YDR502C, strain sam2, stronger effect = lower value 0.943 | locus YEL003W, strain gim4, stronger effect = lower value 0.938 | locus YEL037C, strain rad23, stronger effect = lower value 0.976 | locus YEL061C, strain CIN8 (second series), stronger effect = lower value 1.01 | locus YEL061C, strain CIN8, stronger effect = lower value 1.01 | locus YER015W, strain faa2, stronger effect = lower value 0.939 | locus YER016W, strain bim1, stronger effect = lower value 0.996 | locus YER110C, stronger effect = lower value 1.03 | locus YER111C, strain swi4, stronger effect = lower value 1.01 | locus YER155C, strain BEM2, stronger effect = lower value 1.01 | locus YER167W, strain BCK2, stronger effect = lower value 0.926 | locus YFR010W, strain ubp6, stronger effect = lower value 1.05 | locus YGL078C, strain dbp3, stronger effect = lower value 1.02 | locus YGL086W, strain mad1, stronger effect = lower value 0.944 | locus YGL167C, strain pmr1, stronger effect = lower value 0.996 | locus YGL173C, strain kem1, stronger effect = lower value 0.923 | locus YGL227W, strain vid30, stronger effect = lower value 1.01 | locus YGL240W, strain doc1, stronger effect = lower value 0.982 | locus YGL248W, strain PDE1, stronger effect = lower value 0.962 | locus YGR078C, strain PAC10, stronger effect = lower value 0.879 | locus YGR135W, strain pre9, stronger effect = lower value 0.904 | locus YGR229C, strain SMI1, stronger effect = lower value 0.958 | locus YHR013C, strain ard1, stronger effect = lower value 0.948 | locus YHR027C, strain rpn1, stronger effect = lower value 0.961 | locus YHR030C, strain SLT2, stronger effect = lower value 0.95 and 0.954 | locus YHR079C, strain IRE1 (second series), stronger effect = lower value 0.998 | locus YHR079C, strain IRE1, stronger effect = lower value 0.988 | locus YHR094C, strain hxt1, stronger effect = lower value 1.03 | locus YHR129C, strain ARP1, stronger effect = lower value 1.01 | locus YHR200W, strain rpn10, stronger effect = lower value 0.965 | locus YIL066C, strain RNR3, stronger effect = lower value 0.865 | locus YIL073C, strain SPO22, stronger effect = lower value 0.807 | locus YIL125W, strain kgd1, stronger effect = lower value 1.03 | locus YIR030C, strain dcg1, stronger effect = lower value 1.04 | locus YJL092W, strain hpr5, stronger effect = lower value 0.97 | locus YJL095W, strain BCK1 (second series), stronger effect = lower value 0.935 | locus YJL115W, strain asf1, stronger effect = lower value 0.994 | locus YJL129C, strain trk1, stronger effect = lower value 0.935 | locus YJL134W, strain LCB3, stronger effect = lower value 1.01 | locus YJL154C, strain vps35, stronger effect = lower value 1.01 | locus YJL164C, strain tpk1, stronger effect = lower value 0.923 | locus YJL168C, strain set2, stronger effect = lower value 1.03 | locus YJL187C, strain SWE1 (second series), stronger effect = lower value 0.945 | locus YJR043C, strain POL32, stronger effect = lower value 0.991 | locus YJR066W, strain TOR1, stronger effect = lower value 0.866 | locus YJR075W, strain HOC1, stronger effect = lower value 0.933
